Among all 200,000 compounds or so, about 3,000 (1.5%) were called active. Many of the other results were omitted from the sample, so actives are more common in it than they were. Unmarked numbers belong to inactive results.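 Rule for the calls: active = inhibition above about 50% when tested at 10 µM (limit read from the data); inactive = the rest.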
The compounds below were run against Luciferin 4-monooxygenase (Photinus pyralis) (UniProt P08659) (assay: inhibition of purified FLuc reporter enzyme – biochemical, luminescence, ATPLite, artefact control for luciferase-based inhibitor screens, primary screen (AID 1006)). Conditions: ATPLite firefly luciferase biochemical luminescence, 10 min; at 10 µM; active compounds read high.
Sequence of Luciferin 4-monooxygenase (Photinus pyralis) (P08659 whole entry, looked up): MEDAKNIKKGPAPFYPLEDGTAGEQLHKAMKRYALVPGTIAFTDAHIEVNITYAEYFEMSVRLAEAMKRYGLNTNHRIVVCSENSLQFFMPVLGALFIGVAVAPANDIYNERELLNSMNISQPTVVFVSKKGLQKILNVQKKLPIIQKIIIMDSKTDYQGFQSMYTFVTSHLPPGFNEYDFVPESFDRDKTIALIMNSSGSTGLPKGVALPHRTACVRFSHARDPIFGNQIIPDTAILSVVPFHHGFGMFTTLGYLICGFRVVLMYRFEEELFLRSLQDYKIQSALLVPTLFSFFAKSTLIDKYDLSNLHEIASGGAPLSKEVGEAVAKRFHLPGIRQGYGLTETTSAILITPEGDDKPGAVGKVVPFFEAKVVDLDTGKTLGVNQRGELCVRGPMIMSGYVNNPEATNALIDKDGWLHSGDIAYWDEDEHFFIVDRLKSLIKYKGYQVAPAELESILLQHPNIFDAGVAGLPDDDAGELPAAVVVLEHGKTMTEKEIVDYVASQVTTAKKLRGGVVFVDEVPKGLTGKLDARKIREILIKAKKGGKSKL

SMILES	inhibition
CCOC(=O)c1sc(-c2cccc([N+](=O)[O-])c2)cc1N	-3.5%
O=C(NNC(=S)NC1CCCCC1)c1ccccc1Cl	-0.5%
c1ccc(-n2nnnc2-c2cccnc2)cc1	-0.4%
O=C(Nc1ccnc(-c2ccncc2)n1)c1cccs1	-0.6%
CCOc1ncccc1C(=O)OCc1cn2cc(Cl)ccc2n1	-4.4%
Cc1ccc(N/C=C/C(=O)c2ccccc2)cc1C	91.4% (active)
COc1ccc(C)cc1-n1nnnc1SCc1nc2ccccc2c(=O)[nH]1	0.3%
CN(c1ccc2nc3ccccc3c(=O)n2n1)C1CCCCC1	96.2% (active)
Cc1cccc(C(=O)c2cccc(C)c2)c1	-6.1%
COc1ccc(OCC(=O)NNC(=O)c2cccc(C)c2)cc1	-0.5%
CC(=O)Nc1ccn(Cc2c(F)cccc2Cl)n1	-2.9%
Cc1cc(/C=C2/C(=N)N3C(=NC2=O)SN=C3S(C)(=O)=O)c(C)n1-c1ccccc1	89.9% (active)
Cc1cc(C(=O)N/N=C\C(Br)=C\c2ccccc2)c(C)o1	22.6%
COc1cc(C(=S)NC2CCCCC2)ccc1O	-2.8%
CCC(=O)Nc1cccc(NC(=O)c2cccnc2)c1	-0.5%
COCc1nnc(NC(=O)c2ccc3c(c2)OCO3)s1	58.9% (active)
Cc1ccc(C(=O)N2CCCCCC2)cc1Br	-7.1%
CC(C)c1cc(C(N)=O)c(NC(=O)c2cccc(COc3ccc(Br)cc3)c2)s1	-2.6%
COc1ccc2[nH]c(=O)c(-c3noc(-c4ccc(F)cc4)n3)cc2c1	-1.9%
Cc1cccc2c(=O)n3c(nc12)CCCCC3	-5.2%
Cc1ccc(C2=N/C(=C\c3ccc(OS(=O)(=O)c4ccc(C)cc4)cc3)C(=O)O2)cc1	-8.9%
CCOc1ccc2nc(NCCNC(=O)C(C)(C)C)c(C)cc2c1	-2.6%
O=C(OC1CCOC1=O)c1cccc(S(=O)(=O)Nc2ccc(F)cc2)c1 (stereo unspecified)	-4.8%
CCOc1ncccc1C(=O)N(CC)CC(=O)Nc1ccc(NC(C)=O)cc1	-8.7%
CC(NC(=O)Nc1ccc2c(c1)OCO2)c1ccncc1 (stereo unspecified)	-4.9%
Cc1nn2cc(-c3ccc(Cl)cc3)cnc2c1Br	7.5%

SMILES	inhibition
C/C(=N/NC(=O)CSc1ccccn1)c1ccc([N+](=O)[O-])cc1	-6.6%
Cc1ccc(-c2cn3cc(C)ccc3n2)cc1	95.9% (active)
C[C@@H]1CC[C@]2(O[C@@H](CCO)C[C@H](O)[C@H]2O)O1	-2.6%
Cc1nn(C)cc1/C=N/NC(=O)c1sc2ccccc2c1Cl	11.2%
CC/C(O)=C1\C(=O)CC(C)(C)CC1=NCCc1nc2ccccc2[nH]1	-2.7%
COc1ccc(-n2nnnc2-c2nc3ccccc3s2)cc1	73.2% (active)
C/C(=N\Nc1nc(Nc2ccccc2)nc(N2CCOCC2)n1)c1cccs1	5.5%
O=C(CCN1CCN(C/C=C/c2ccccc2)CC1)Nc1cccc(F)c1	-5.5%
Cc1nnc(N/N=C/C2CC=CCC2)[nH]c1=O (stereo unspecified)	-4%
Cc1cc(C)n2nc(C(=O)N(C)C(c3ccccc3)c3ccccc3)nc2n1	-7%
Cc1ccc(-c2nc3ccccc3[nH]2)cc1NC(=O)c1sc2ccccc2c1Cl	-3%
N#C/C(=C(\O)C(F)(F)F)c1nnc2n1CCCCC2	-6.2%
COc1ccccc1C(=O)Oc1ccc(N2C(=O)CCC2=O)cc1	-2.3%
CCn1nc(C)cc1C(=O)N1CCCC(C(=O)c2cccc(OC)c2)C1 (stereo unspecified)	5.6%
CN(C(=O)c1ccno1)c1nnc(-c2cccnc2)s1	0.1%
Cc1ccccc1N/N=C/c1ccc(N2CCOCC2)cc1	-3.5%
Cc1ccc(S(=O)(=O)N(NC2=NS(=O)(=O)c3ccccc32)C(=O)c2ccccc2)cc1	0.4%
COc1ccc(F)c(-c2nc(CN3CCC(c4ccccc4)CC3)c(C)o2)c1	0.5%
O=C(/C=C/c1ccccc1)c1ccoc1	14%
CCOc1ccc(S(=O)(=O)Nc2nccs2)cc1	-7.4%
Cc1cccc(NC(=S)N2CCC(O)CC2)c1C	-0.2%
Cc1ccc(NC(=O)Nc2ccc3oc(C)nc3c2)cc1	70.8% (active)
C[C@@H]1NC(=O)c2cc([N+](=O)[O-])cc(F)c2NCCC[C@@H](C(N)=O)NC(=O)[C@H](CC(N)=O)NC1=O	-4.9%
CC(=O)Nc1ccc(S(=O)(=O)NCC(=O)OCc2cc(=O)oc3ccc4ccccc4c23)cc1	-3.3%
CCc1ccc(-c2nnn(Cc3nn[nH]n3)n2)cc1	-1.9%
CC(=O)c1sc(NC(=O)c2ccc(C)cc2)nc1C	68.8% (active)

SMILES	inhibition
COc1ccc(C(=O)NC2CCN(C(=S)Nc3ccccc3)CC2)cc1	-7.5%
O=C(COc1cc(Cl)c(Cl)cc1Cl)NCCc1ccccn1	4.2%
Cc1ccccc1-n1c(C)cc(/C=C2\NC(=O)NC2=O)c1C	83.9% (active)
CCNC(=S)N1CCN(c2ncccn2)CC1	-2.5%
CC(C)=CCN1CCN(Cc2ccc(Oc3ncccn3)cc2)CC1CCO (stereo unspecified)	-0.1%
COc1ccc(NS(=O)(=O)c2cc(NC(=O)/C=C/c3cc(OC)c(OC)c(OC)c3)ccc2N2CCCCC2)cc1	-5%
O=C(Oc1cccnc1)c1cc2ccccc2oc1=O	-6.1%
CCCC(=O)N=c1sc2cccc(F)c2n1C	7%
Cc1ccnc(NC(=O)c2ccoc2C)c1	18.1%
O=C(N/N=C/c1c(Cl)[nH]c2ccccc12)c1sc2ccccc2c1Cl	5%
O=C(NCCOc1ccccc1)c1ccccc1	14.7%
O=C(NC1CCCC1)c1ccc(Br)s1	3.5%
CCOc1ccc(C(=O)Nc2nccs2)cc1[N+](=O)[O-]	-1.5%
O=C(O)Cc1sc(-c2ccc(C(=O)O)cc2)nc1-c1ccccc1	-4.9%
Cc1cc(NC(C)C)n2c(nc3ccccc32)c1C#N	-2%
COc1ccc(C2=Nc3cc(C)ccc3OC2)cc1	77.4% (active)
CCCOC(=O)c1[nH]c2c(c1C)C(=O)CC(c1cc(OC)c(OC)c(OC)c1)C2 (stereo unspecified)	-2.3%
COc1ccc(/C=C/C(=O)Nc2ccc3c(c2)OCCO3)cc1OC	10.1%
O=C(Cc1cccc2ccccc12)Nc1ccc2oc(-c3ccccc3)nc2c1	2.6%
COc1ccc(NC(=O)CN2C(=O)CSC2=O)cc1	1.6%
O=C(CN1CCN(S(=O)(=O)/C=C/c2ccccc2)CC1)Nc1ccc(N2CCOCC2)cc1	-7.8%
Oc1ccc(-c2[nH]ncc2-c2nc3ccccc3s2)c(O)c1	-7.2%
Cc1cc(C(=O)COC(=O)C2CC2)c(C)n1-c1ccc(F)cc1	95% (active)
CC(C)CC(=O)N/C(N)=N/c1nc2ccccc2s1	63.5% (active)
O=C(OC1CCOC1=O)c1ccc(-c2nc3ccccc3s2)s1 (stereo unspecified)	91.4% (active)
CSc1nc2ccc(NC(=O)c3c(F)cccc3F)cc2s1	12.4%

SMILES	inhibition
Cc1ccc(CN2C(=O)N/C(=C/c3cc(C)n(-c4ccccn4)c3C)C2=O)cc1	1.2%
Cc1nc2cc(NC(=O)NCc3ccccc3)ccc2o1	12%
O=C(Oc1cccc(NC2=NS(=O)(=O)c3ccccc32)c1)c1ccncc1	-2.8%
Cc1cccc(-n2c(C)cc(/C=N/NC(N)=S)c2C)c1	0.5%
Cc1noc(C)c1COc1ccc2ccc(=O)oc2c1	-2.2%
CCC(=O)NC(=Nc1nc2ccccc2s1)NC(=O)CC	11.6%
COc1ccc(C(=O)NNC(=O)c2cc(C)[nH]n2)cc1	-3.5%
Cc1ccc(-c2nc(-c3cccnc3)sc2CC(=O)Nc2ccc(C)c(Cl)c2)cc1	-1.9%
COc1ccc(Cn2c(-c3ccc(Cl)cc3)c[n+]3ccccc23)cc1	7.2%
O=C(O)Cc1sc(-c2ccccc2)nc1-c1cccs1	6.8%
O=C(Nn1cnnc1)c1ccc([N+](=O)[O-])cc1	-5.5%
NC(=O)Cc1ccc2sc(-c3ccccc3)nc2c1	65.2% (active)
c1ccc2sc(NN=C3CCCC3)nc2c1	62.8% (active)
Cc1ccc(NC(=O)C(=O)NCc2ccc(/C=N/NC(=O)c3c(C)nc4cc(C)ccn34)o2)cc1	70.8% (active)
COc1ccc2nc(Nc3nc4cc5c(cc4s3)OCCO5)sc2c1	11.3%
O=C(NCCc1ccccc1)c1ccc(OCCOc2ccccc2)cc1	-1.1%
COc1ccc(N2C(=O)/C(=C\c3ccco3)N=C2SCC(N)=O)cc1Cl	-5.8%
COc1cc(C(=S)N2CCOCC2)ccc1O	-1%
Cc1ccc2nc(-c3ccc(SCC(=O)Nc4cc(C)on4)nc3)[nH]c2c1	73.4% (active)
CC(C)(C)Cc1nnc(NC(=O)c2cc(-c3ccccc3)nc3ccccc23)s1	-4.3%
CCN1C(=O)/C(=C2\SC(N3CCCCC3)=NC2=O)c2ccccc21	50.9% (active)
O=C(/C=C\c1cn(-c2ccccc2)nc1-c1cccs1)N1CCOCC1	35.3%
COc1cccc(OC)c1C(=O)Nc1ccc(N2CCCCC2)cc1	-8.2%
